Assay [1] in a line: qHTS of pediatric cancer cell lines to identify multiple opportunities for drug repurposing: Primary screen for SJ-GBM2 cells (AID 1347091).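 For activity change, negative = cytotoxic: plate controls were DMSO neutral control for no effect and bortezomib for full effect.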 The procedure, abridged:
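Cell viability, CellTiter-Glo luminescence; 500-1,000 cells/well, 8- or 11-point titration, 48 h compound exposure at 37 degrees C, 5% CO2. Controls: DMSO neutral, bortezomib 2.3 µM final as positive.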
Background: In qHTS, concentration-response curves come from the screen itself.

Assay [2] in a line: qHTS of pediatric cancer cell lines to identify multiple opportunities for drug repurposing: Primary screen for A673 cells (AID 1347092). For activity change, negative = cytotoxic: % is set by controls: 0 for no effect and ±100 for the full control effect. Note: nearly all actives have a fitted effect of over 45% in size. The procedure, abridged: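 Cell viability of A673 measured by CellTiter-Glo ATP luminescence after 48 hours compound exposure. Dilution series spanned 0.78 nM to 46 µM (MIPE, 11-point) or 0.59 nM to 46 µM (NPC, 8-point); bortezomib 2.3 uM positive control.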

The nature of assay [3]: qHTS of pediatric cancer cell lines to identify multiple opportunities for drug repurposing: Primary screen for SK-N-MC cells (AID 1347093).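 For activity change, negative = cytotoxic: series mostly up to about 46 µM; plate controls were DMSO neutral control for no effect and bortezomib for full effect.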 The procedure, abridged: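 Metabolically active cells were quantified by ATP-dependent luminescence (CellTiter-Glo, 15 min at room temperature) following 48 h treatment. Cells had been plated at 500-1,000 per well and settled for 5 h beforehand.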

Assay [4] can be described thus: qHTS of pediatric cancer cell lines to identify multiple opportunities for drug repurposing: Primary screen for BT-37 cells (AID 1347094).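 For activity change, negative = cytotoxic: series mostly up to about 57 µM; plate controls were DMSO for no effect and bortezomib for full effect.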 In short, it runs like this:
(§1)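 ATP-based luminescence (CellTiter-Glo) quantifies viability after a 48-hour exposure. Compounds are dosed across 8 or 11 final concentrations; DMSO and 2.3 µM bortezomib serve as controls.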

A short description of assay [5]: qHTS of pediatric cancer cell lines to identify multiple opportunities for drug repurposing: Primary screen for NB-EBc1 cells (AID 1347095).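 For activity change, negative = cytotoxic: plate controls were DMSO neutral control for no effect and bortezomib for full effect.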 The procedure, abridged:
as §1

Assay [6] can be described thus: qHTS of pediatric cancer cell lines to identify multiple opportunities for drug repurposing: Primary screen for U-2 OS cells (AID 1347096).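 For activity change, negative = cytotoxic: plate controls were DMSO wells for no effect and bortezomib positive control wells for full effect.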 Note: nearly all actives have a fitted effect of over 50% in size. The procedure, abridged:
(§2)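 Cells (500-1,000/well) rested 5 h, then received compounds for 48 h; metabolically active cells were measured by CellTiter-Glo luminescence. Final concentrations spanned up to 46 µM (MIPE, 11-point) or 0.59 nM-46 µM (NPC, 8-point) in primary screens, 11-point in follow-ups.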

Assay [7] is described as follows: qHTS of pediatric cancer cell lines to identify multiple opportunities for drug repurposing: Primary screen for Saos-2 cells (AID 1347097). For activity change, negative = cytotoxic: % is set by controls: 0 for no effect and ±100 for the full control effect. Note: nearly all actives have a fitted effect of over 40% in size. In short, it runs like this:
as §1

Assay [8] in a line: qHTS of pediatric cancer cell lines to identify multiple opportunities for drug repurposing: Primary screen for SK-N-SH cells (AID 1347098). For activity change, negative = cytotoxic: % is set by controls: 0 for no effect and ±100 for the full control effect. Note: nearly all actives have a fitted effect of over 65% in size. In short, it runs like this:
as §2

Assay [9] is described as follows: qHTS of pediatric cancer cell lines to identify multiple opportunities for drug repurposing: Primary screen for NB1643 cells (AID 1347099).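 For activity change, negative = cytotoxic: plate controls were DMSO neutral control for no effect and bortezomib positive control for full effect.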 Note: nearly all actives have a fitted effect of over 50% in size. The procedure, abridged:
as §1

Assay [10] in a line: qHTS of pediatric cancer cell lines to identify multiple opportunities for drug repurposing: Primary screen for LAN-5 cells (AID 1347100).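 For activity change, negative = cytotoxic: plate controls were DMSO neutral control for no effect and bortezomib positive control for full effect.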 In short, it runs like this:
as §2

Assay [11] is described as follows: qHTS of pediatric cancer cell lines to identify multiple opportunities for drug repurposing: Primary screen for BT-12 cells (AID 1347101).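 For activity change, negative = cytotoxic: plate controls were DMSO for no effect and bortezomib positive control for full effect.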 Note: nearly all actives have a fitted effect of over 25% in size. In short, it runs like this: as §2
A short description of assay [12]: qHTS of pediatric cancer cell lines to identify multiple opportunities for drug repurposing: Primary screen for Rh18 cells (AID 1347102). For activity change, negative = cytotoxic: % is set by controls: 0 for no effect and ±100 for the full control effect. Note: nearly all actives have a fitted effect of over 65% in size. In short, it runs like this:
as §2

Assay [13] can be described thus: qHTS of pediatric cancer cell lines to identify multiple opportunities for drug repurposing: Primary screen for OHS-50 cells (AID 1347103).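 For activity change, negative = cytotoxic: plate controls were DMSO neutral control for no effect and bortezomib positive control for full effect.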 Note: nearly all actives have a fitted effect of over 40% in size. In short, it runs like this: as §2
A short description of assay [14]: qHTS of pediatric cancer cell lines to identify multiple opportunities for drug repurposing: Primary screen for RD cells (AID 1347104).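 For activity change, negative = cytotoxic: plate controls were DMSO for no effect and bortezomib for full effect.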 Note: nearly all actives have a fitted effect of over 55% in size. In short, it runs like this: as §1
Assay [15] can be described thus: qHTS of pediatric cancer cell lines to identify multiple opportunities for drug repurposing: Primary screen for MG 63 (6-TG R) cells (AID 1347105). Note: nearly all actives have a fitted effect of over 50% in size. In short, it runs like this: as §1
Assay [16] can be described thus: qHTS of pediatric cancer cell lines to identify multiple opportunities for drug repurposing: Primary screen for control Hh wild type fibroblast cells (AID 1347106).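 For activity change, negative = cytotoxic: series mostly up to about 46 µM; % is set by controls: 0 for no effect and ±100 for the full control effect; a drop in luminescence marks cytotoxicity and a rise apparent proliferation.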 Note: nearly all actives have a fitted effect of over 55% in size. The procedure, abridged:
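Cells (500-1,000/well) in growth media were settled 5 h at 37 degrees C, then given compounds for 48 h. Viability was read as CellTiter-Glo luminescence. Primary runs used MIPE at 11 points (0.78 nM-46 µM) and NPC at 8 points (0.59 nM-46 µM); follow-ups used 11 points.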

A short description of assay [17]: qHTS of pediatric cancer cell lines to identify multiple opportunities for drug repurposing: Primary screen for Rh30 cells (AID 1347107). Note: nearly all actives have a fitted effect of over 75% in size. In short, it runs like this: as §2
Assay [18] in a line: qHTS of pediatric cancer cell lines to identify multiple opportunities for drug repurposing: Primary screen for Rh41 cells (AID 1347108).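 For activity change, negative = cytotoxic: series mostly up to about 46 µM; luminescence drop marks cytotoxic hits.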 Note: nearly all actives have a fitted effect of over 70% in size. The procedure, abridged: as §1
Assay [19] in a line: qHTS of pediatric cancer cell lines to identify multiple opportunities for drug repurposing: Confirmatory screen for NB1643 cells (AID 1347109).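 For activity change, negative = cytotoxic: plate controls were DMSO for no effect and bortezomib for full effect.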 Note: nearly all actives have a fitted effect of over 45% in size. The procedure, abridged:
as §2

Assay [20] in a line: qHTS of pediatric cancer cell lines to identify multiple opportunities for drug repurposing: Confirmatory screen for SK-N-MC cells (AID 1347111).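 For activity change, negative = cytotoxic: plate controls were DMSO for no effect and bortezomib for full effect.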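 Note: cells exposed to compound for 48 h before the readout; nearly all actives have a fitted effect of over 70% in size.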 The procedure, abridged:
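Seed 500-1,000 cells/well; rest 5 h at 37 degrees C. Pin-transfer compounds, 11-point titration. Incubate 48 h. Add CellTiter-Glo, 15 min RT, read luminescence.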

Several values for one entry are separate records, joined by “and”; a condition that tells them apart may be missing. Identical values can stand only once. Results filed as inconclusive are left out. Some structures have more than one record in an assay (separate samples or runs), and their calls can disagree. A number with no mark means an inactive call. Activity calls are given as the source filed them. Calls come from the whole dose curve; as a rule, active = well fitted curve in the direction sought with a large enough effect; inconclusive = small, poorly fitted or top-dose-only effect, or another doubt; inactive = no such curve, though single readings can be large; an effect the other way counts as inactive or inconclusive.

For eleven compounds, activity change, negative = cytotoxic and Potency results are on record in PubChem BioAssay (NCATS).
Potency is the fitted concentration of half-maximal effect.

Take `CCN(CCO)CCCC(C)Nc1ccnc2cc(Cl)ccc12` (stereo not drawn): the activity change, negative = cytotoxic in [1] was 13.4% [at 4.84 µM]; in assay [2], 4.16% [at 4.84 µM]; in [3], -1.47% [at 4.84 µM]; in assay [4], 5.71% [at 6.03 µM]; in assay [5] it was 13.9% [at 4.84 µM]; in assay [8] it was -2.15% [at 6 µM]. The activity change, negative = cytotoxic was 19.4% [at 4.84 µM] in assay [9]; 22.8% [at 4.84 µM] in assay [10]; -4.93% [at 6.18 µM] in [13]; 5.84% [at 4.84 µM] in assay [14]; 6.76% [at 4.84 µM] in assay [15]. The Potency in assay [2] was 2.35 µM (active); in assay [3], 2.96 µM (active); in [4] it was 3.85 µM (active); in assay [5], 1.18 µM (active); in assay [10] it was 3.72 µM (active). Besides, the Potency entry in [6], in assay [7], in [11], in assay [12], in assay [16] and in assay [17] was “inactive” each time. Besides, the Potency result in [18], in assay [19] and in assay [20] was “inactive” each time.
Regarding `C=CCc1cc(OC)c(O)c(C(=O)NCCO)c1`, the Potency entry in assay [1], in [2], in assay [3], in assay [4], in assay [5] and in assay [6] was “inactive” in each case. The Potency entry in assay [7], in assay [8], in assay [9], in assay [10], in assay [11] and in [12] was “inactive” in each case. Besides, the Potency entry in assay [13], in assay [14], in [15], in assay [16], in assay [17] and in assay [18] was “inactive” throughout.
As for `CN(C)c1ccc2nc3ccc(=[N+](C)C)cc-3sc2c1`, the Potency is 3.32 µM (active) and 2.66 µM (active) in [1]; 9.35 µM (active) and 8.41 µM (active) in assay [2]; 1.18 µM (active) and 1.19 µM (active) in assay [3]; 19.3 µM (active) and 15.5 µM (active) in assay [4]; 2.09 µM (active) and 2.66 µM (active) in assay [5]; 10.6 µM (active) in assay [6]. For the same compound, the Potency in assay [7] is 1.48 µM (active) and 2.66 µM (active); in assay [8], 3.41 µM (active) and 5.45 µM (active); in [9], 10.6 µM (active); in assay [10], 1.68 µM (active); in [11], 6.85 µM (active) and 3.09 µM (active); in assay [12], 7.43 µM (active) and 3.35 µM (active). The Potency in [13] was 1.37 µM (active) and 872 nM (active); in [14], 2.35 µM (active) and 3.76 µM (active); in assay [15], 3.72 µM (active) and 2.11 µM (active); in assay [16], 11.9 µM (active); in assay [18] it was 5.9 µM (active) and 6.68 µM (active); in assay [19] it was 3.29 µM (active). Further, the Potency in assay [20] was 1.17 µM (active).
As to `O=C(O)c1cc(=O)c2c(OCC(O)COc3cccc4oc(C(=O)O)cc(=O)c34)cccc2o1`, the Potency result in assay [1], in assay [2], in assay [3], in assay [4], in assay [5] and in assay [6] was “inactive” throughout. For the same compound, the Potency result in [7], in [8], in assay [9], in assay [10], in assay [11] and in assay [12] was “inactive” each time. The Potency result in assay [13], in assay [14], in assay [15], in assay [16], in [17] and in [18] was “inactive” each time.
Regarding `CCC[C@@H]1C[C@@H](C(=O)N[C@@H]([C@H]2O[C@H](SC)[C@H](O)[C@@H](O)[C@H]2O)[C@@H](C)O)N(C)C1`, the Potency entry in assay [1], in assay [2], in assay [3], in assay [4], in assay [5] and in assay [6] was “inactive” throughout. The Potency entry in [7], in assay [8], in assay [9], in [10], in [11] and in assay [12] was “inactive” in each case. Moreover, the Potency result in assay [13], in assay [14], in assay [15], in assay [16], in assay [17] and in [18] was “inactive” throughout.
`N=C(N)c1ccc2cc(OC(=O)c3ccc(N=C(N)N)cc3)ccc2c1`: the Potency result in [1], in assay [2], in assay [3], in assay [4], in assay [5] and in [6] was “inactive” each time. The Potency result in assay [7], in assay [8], in assay [9], in assay [10], in assay [12] and in assay [13] was “inactive” each time. The Potency result in assay [14], in [15], in [16], in [17] and in [18] was “inactive” in each case.
For `CC(C)C[C@H](NC(=O)[C@H](Cc1ccccc1)NC(=O)c1cnccn1)B(O)O`, the Potency in assay [1] is 26.6 nM (active); in [2] it was 0.0531 µM (active); in [3] it was 0.006 µM (active); in assay [4], 0.0347 µM (active); in [5], 0.0376 µM (active); in assay [6], 0.0422 µM (active). For the same compound, the Potency in [7] was 469 nM (active); in assay [8] it was 42.9 nM (active); in assay [9] it was 0.0299 µM (active); in assay [10] it was 0.0166 µM (active); in assay [11], 43.2 nM (active); in assay [12], 29.6 nM (active). Moreover, the Potency was 87.1 nM (active) in assay [13]; 53.1 nM (active) in assay [14]; 23.5 nM (active) in [15]; 0.0743 µM (active) in assay [16]; 0.0935 µM (active) in assay [17]; 29.6 nM (active) in [18]. Moreover, the Potency in [19] is 0.0369 µM (active); in assay [20], 0.0131 µM (active).
Consider `C[Se]CCC(N)C(=O)O` (stereo not drawn), for which the Potency result in assay [1], in assay [2], in assay [4], in assay [5], in assay [6] and in assay [7] was “inactive” throughout. Also, the Potency result in assay [8], in [10], in [11], in assay [12], in assay [13] and in assay [14] was “inactive” in each case. Moreover, the Potency result in assay [15], in [16] and in assay [18] was “inactive” throughout. In addition, the Potency in [3] is 54 µM (active).
As to `CCCCCCCCCCCCCCCCCCCCCCO`, the Potency result in assay [1], in [2], in assay [3], in assay [4], in assay [5] and in assay [6] was “inactive” each time. Moreover, the Potency entry in assay [7], in assay [9], in assay [10], in assay [11], in [12] and in [13] was “inactive” throughout. For the same compound, the Potency entry in assay [14], in [15], in [16], in assay [17] and in assay [18] was “inactive” in each case.
Take `CC(C)(S)[C@@H](N)C(=O)O`: the Potency result in [1], in assay [2], in assay [3], in assay [4], in assay [5] and in assay [6] was “inactive” in each case. In addition, the Potency result in assay [7], in assay [8], in [9], in assay [10], in assay [11] and in [12] was “inactive” in each case. Besides, the Potency result in assay [13], in [14], in assay [15], in [16], in assay [17] and in assay [18] was “inactive” throughout.
With `O=C(OC1C[C@H]2CC[C@@H](C1)[N+]21CCCC1)C(O)(c1ccccc1)c1ccccc1` (stereo partly drawn), the Potency result in assay [1], in [2], in [4], in assay [5], in [6] and in assay [7] was “inactive” in each case. For the same compound, the Potency entry in assay [10], in assay [11], in assay [12], in assay [13], in [14] and in [15] was “inactive” each time. Besides, the Potency entry in [16], in assay [17] and in assay [18] was “inactive” each time. Also, the Potency is 14.8 µM (active) in [3] and 10.5 µM (active) in assay [9].
